GLP1R ag = activates the human GLP-1 receptor. P43220. HEK293 GLP-1R CRE-luciferase, luminescence, 4-6 h; cells express a hypersensitive GLP-1R form. Potency, µM (top dose mostly 45.6 µM), inactives show top-dose activation, most hits filed as activators. 380,000 compounds, 0.007% hits; also: % of control where 0% means no effect
Target sequence (P43220 whole entry, looked up): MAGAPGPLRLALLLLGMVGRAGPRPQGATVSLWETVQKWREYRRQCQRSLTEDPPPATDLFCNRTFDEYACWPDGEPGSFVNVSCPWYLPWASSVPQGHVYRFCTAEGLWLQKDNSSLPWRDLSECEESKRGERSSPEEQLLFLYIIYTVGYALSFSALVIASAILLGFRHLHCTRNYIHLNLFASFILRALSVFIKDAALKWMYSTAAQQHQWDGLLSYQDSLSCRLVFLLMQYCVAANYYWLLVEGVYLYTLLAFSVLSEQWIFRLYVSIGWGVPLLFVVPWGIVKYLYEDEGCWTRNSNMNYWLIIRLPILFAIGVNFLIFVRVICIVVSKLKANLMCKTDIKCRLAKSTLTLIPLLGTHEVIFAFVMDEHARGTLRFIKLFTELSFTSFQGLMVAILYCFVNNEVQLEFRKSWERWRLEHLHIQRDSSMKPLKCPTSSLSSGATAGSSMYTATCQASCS
GLP1R cytotox = cytotoxicity counter-screen for GLP-1 receptor inverse agonists; HEK293 cAMP-luciferase reporter cells, luminescence, 24 h; Potency, µM (titrated, usually from 38.3 µM), for the others: at the highest dose activity change, negative = inhibition, usual class: inhibitors; 410,000 compounds, 0.13% hits; AID 624418;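 also: loss of luciferase light is scored as toxicity; % is scaled to controls: 0 for no effect and ±100 for the full control effect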
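Luminescence readout: signal drop marks cytotoxicity. Plated cells grew 12 h at 37 °C, 5% CO2, received 23 nL compound for 24 h, then got luciferase reagent, read after 12 min at RT.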
GLP1R inv ag = acts as inverse agonist at human GLP-1 receptor; P43220; Potency, µM (top dose mostly 38.3 µM), for the others: top-dose activity change, negative = inhibition, usual class: inhibitors; 410,000 compounds, 1.6% hits; AID 624417; HEK293 GLP-1R CRE-luciferase, luminescence, 24 h; GLP-1R form is constitutively active; also: % is scaled to controls: 0 for no effect and ±100 for the full control effect; nearly all actives have a fitted effect of over 55% in size
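qHTS in 1536-well format: reporter HEK293 cells expressing constitutive GLP-1R activity in DMEM + 10% Nu serum, 24 hr with compounds at 37 deg C, luminescence read after 12 min with detection reagent.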
* marks the source's active call; other numbers are inactive results; u = inconclusive; x = no result given. This is a sample that favours compounds with a hit; in the whole collection about 1.7% have one here. Calls follow the shape of the dose curve; as a rule, active = well fitted curve in the direction sought with a large enough effect; inconclusive = small, poorly fitted or top-dose-only effect, or another doubt; inactive = no such curve, though single readings can be large; an effect the other way counts as inactive or inconclusive. Potency is read from the fitted curve at half-maximal effect.

SMILES	GLP1R ag	GLP1R cytotox	GLP1R inv ag
COc1ccc(OC)c(NC(=O)C2CCN(S(=O)(=O)c3c(C)noc3/C=C/c3ccc(C)cc3)CC2)c1	-2%	-1%	-30%
Cc1ccc(C)c(OCC(O)CN2CCC(C)CC2)c1C (stereo not drawn)	12%	-24%	u
COc1cccc(NC(=O)Nc2ccncc2)c1	2%	6%	-4%
COc1ccc(NC(=O)c2ccc3c(c2)NC(=O)CS3)cc1	-5%	0%	4%
CCOC(=O)N1CCC(NC(=O)c2ccc3c(c2)N(Cc2ccc(Cl)cc2)C(=O)c2ccccc2S3(=O)=O)CC1	-4%	-12%	u
CCCCOc1cccc(C(=O)N(Cc2cccs2)c2ccc(OC)cc2)c1	x	-29%	u
CCc1ccc(NC(=O)CN2C(=O)C(c3ccc(Cl)cc3)=NC23CCCCC3)cc1	x	-9%	11µM*
C=C(C1=CCN(S(=O)C(C)(C)C)[C@H]1CCO)c1ccccc1 (stereo partly drawn)	-1%	22%	11µM*
CC(C)(C)C(=O)OCCNc1nc(-c2ccccc2)nc2ccccc12	-10%	u	13µM*
CCOc1ccccc1N=C1SC(CC(=O)Nc2ccc(OC)cc2OC)C(=O)N1CCC1=CCCCC1 (stereo not drawn)	0%	2%	2.8µM*
CCOC(=O)c1c(C)[nH]c(C)c1S(=O)(=O)N(C)CC(=O)Nc1cccc(C)c1	18%	-3%	12%
Cc1nn(-c2ccccc2)c(Cl)c1C1C(C#N)=C(N)OC2=C1C(=O)CC(C)(C)C2 (stereo not drawn)	2%	u	u
CCCOc1ccc(-c2nc(N3CCN(CC)CC3)c3ccccc3n2)cc1	13%	-28%	7.9µM*
CCOC(=O)CCc1ccc(NC(=O)/C=C/c2ccc([N+](=O)[O-])o2)cc1	5%	11µM*	u
CNC(=S)N/N=C(\C)c1cccc(C(F)(F)F)c1	13%	u	u
CCOc1ccc(NC(=O)CCn2cccn2)cc1	x	3%	13%
COc1ccc(Cl)c(NC(=O)C/C(C)=N/NC(=O)CCc2ccccc2)c1	6%	-23%	u
CC(=O)c1cccc(NC(=O)NCCc2ccc(Cl)cc2)c1	-2%	-11%	u
CC1=Nc2nc(N3CCCCCC3)c(C#N)c3c4c(nc(c23)N1)N(c1ccc2ccccc2c1)C(=O)C4	-6%	5%	0.5µM*
Cn1c2ccccc2c2cc(/C=N/NC(=O)c3ccc(N)cc3)ccc21	22%	-26%	-28%
COc1cc(/C=C2\SC(=S)N(CC(=O)Nc3ccc(O)cc3)C2=O)cc(OC)c1OC	-2%	-10%	9%
CC(C)(C)NC(=O)COC(=O)c1c2c(nc3ccccc13)CCC2	0%	-6%	-25%
CN1CCN(C(CNS(=O)(=O)c2ccc(Br)cc2)c2ccc3c(c2)OCO3)CC1 (stereo not drawn)	9%	16%	10µM*
COCC1=C(C(=O)OC(C)OC(=O)OC(C)C)N2C(=O)C(NC(=O)/C(=N\OC)c3csc(N)n3)C2SC1 (stereo not drawn)	-6%	x	x
CCc1ccccc1N(CC)C(=O)CCc1nc(-c2ccc(C)cc2)no1	6%	2%	8.9µM*
SMILES	GLP1R ag	GLP1R cytotox	GLP1R inv ag
Cc1ccc(NC(=O)c2cc(S(=O)(=O)NC3CCCCC3)ccc2F)cc1Cl	x	-32%	7.9µM*
CCCC[C@@H](CN[C@H](C)CNC)NCC1CCC(C(C)(C)C)CC1 (stereo partly drawn)	-2%	u	11µM*
CCC(Oc1ccccc1)C(=O)NC1CCCCCC1 (stereo not drawn)	0%	13%	10µM*
O=C(Oc1ccc(N2C(=O)C3C4CCC(C4)C3C2=O)cc1)c1ccco1 (stereo not drawn)	0%	-4%	18%
CC(C)CCC[C@@H](C)[C@H]1CC[C@H]2[C@@H]3CC[C@@H]4C[C@H](O)CC[C@]4(C)[C@H]3CC[C@]12C	4%	x	x
C=CCN(c1ccccc1Cl)S(=O)(=O)c1cccc(C(=O)NCCc2ccc(OC)cc2)c1	-3%	-4%	4.5µM*
COC(=O)c1ccc2c(=O)n(CCc3ccc(S(N)(=O)=O)cc3)c(SCC(=O)C(C)(C)C)nc2c1	x	-7%	-2%
O=C(NCC1(c2ccccc2)CCCC1)c1ccc(Br)cc1	1%	26%	u
CCOc1ccccc1OCCCC(=O)N1CCN(S(=O)(=O)c2ccc(Cl)cc2)CC1	2%	6%	-15%
Cc1ccc(S(=O)(=O)N2CCC(=O)N([C@H](COCc3ccc(Cl)cc3)C(C)C)CC2)cc1	-4%	-17%	u
CCN(CC(=O)N1CCOCC1)S(=O)(=O)c1ccc(Cl)cc1	-2%	-6%	33%
Oc1c(Cl)cc(CN2CCOCC2)c2cccnc12	-3%	u	u
Cc1ccc2c(c1)C(c1ccccc1)N(C(=O)c1ccc(Br)o1)CC(=O)N2 (stereo not drawn)	26%	2%	u
Cc1cc(C(=O)CN2C(=O)NC3(CCCc4sccc43)C2=O)c(C)n1-c1ccccc1 (stereo not drawn)	1%	16%	u
COc1ccccc1CNC(=O)COC(=O)c1cccc(S(=O)(=O)N2CCCC2)c1	-4%	1%	7%
O=C(Nc1ccccc1)C(=O)Nc1ccccn1	0%	1%	u
Cc1ccc(CN2C(=O)c3ccccc3Sc3ccc(C(=O)NCCN4CCOCC4)cc32)cc1	-6%	u	6.3µM*
COc1ccc(N(CCC(=O)Nc2ccccc2F)S(=O)(=O)c2ccc(C)cc2C)cc1	5%	-1%	10µM*
O=C(NCCN1CCOCC1)c1ccc(Cl)c(Cl)c1	13%	-3%	18%
Cc1cccc(/C=N/NC(=O)c2cccc(NC(=O)c3ccccc3)c2)n1	11%	3%	-6%
COc1ccc(-c2csc(N(CCCN(C)C)C(=O)c3ccccc3Cl)n2)cc1	-5%	u	u
CS(=O)(=O)c1ccc(-c2cccc(NC(=O)c3ccco3)c2)nn1	2%	-10%	6%
CN(C)c1ccc2nc3c(=O)[nH]c(=O)nc-3n(CC(O)C(O)C(O)CO)c2c1 (stereo not drawn)	0%	-20%	-7%
CCC(Oc1ccc(F)cc1)C(=O)Nc1c(C(=O)c2ccc(C)cc2)oc2ccccc12 (stereo not drawn)	x	1%	-7%
O=C(NCc1cccc(Cl)c1)C1CCC(=O)N(CCCN2CCCC2=O)C1 (stereo not drawn)	-12%	7%	16%
COc1ccc(C(=O)NCCCNC(=O)c2cnccn2)cc1Br	16%	12%	17%
Cc1ccc(NS(=O)(=O)c2ccc3nc(-c4ccccc4)[nH]c3c2)cc1Cl	-5%	-14%	10µM*
COCC(=O)N1C[C@H]2CON(C)[C@H]2C[C@H]1c1cccc(-c2ccccc2)c1	2%	0%	6%
COC(=O)c1cc(NC(=O)Nc2ccccc2)ccc1Cl	-9%	-16%	10µM*

Screening data (PubChem BioAssay)
